Experimental data reported in the supplement of paper PMC10127200.
Where a name gives a salt, the structure may show the parent alone.

Assays:
Experiment in all cases: Euclidean distance of Cell Painting phenotypic profile (signed KS, 77 features) to DMSO centroid (dimensionless distance); 5 or 10 uM (library dependent); higher = stronger phenotypic change vs DMSO (phenoactivity)
Details in all cases: 48 h
[1] = test system: 786-O
Summary of the method: (§1)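 Phenoactivity is computed as Euclidean distance to the median vehicle profile. The profiles, drawn from 77 Harmony features scored as signed Kolmogorov-Smirnov statistics versus same-plate vehicle wells, were corrected for plate position, correlation-weighted and replicate-averaged at the top dose. Stained cells were imaged confocally at 20X (9 fields/well) after 48 h with library compounds at 10 or 5 uM, 0.1% DMSO final, in five cancer lines and a healthy fibroblast line.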

[2] = test system: A549
Summary of the method: as §1

[3] = test system: DU145
Summary of the method: as §1

[4] = test system: FB
Summary of the method: as §1

[5] = test system: HEPG2
Summary of the method: as §1

[6] = test system: OVCAR4
Summary of the method: as §1

Structure (SMILES)	Euclidean distance [1]	Euclidean distance [2]	Euclidean distance [3]	Euclidean distance [4]	Euclidean distance [5]	Euclidean distance [6]
CC(C)c1ccc2oc3nc(N)c(C(=O)O)cc3c(=O)c2c1 [Amlexanox]	0.725	0.9	0.886	0.891	0.909	0.738
CN[C@@H]1[C@@H](O)[C@@H](O[C@@H]2[C@@H](O)[C@H](O[C@H]3O[C@H](CN)[C@@H](O)[C@H](O)[C@H]3O)[C@@H](N)C[C@H]2NC(=O)[C@@H](O)CN)OC[C@]1(C)O [Isepamicin Sulphate]	1.12	0.946	0.819	1.14	0.94	1.65
CC(=O)Nc1ccc(OC(=O)c2ccccc2OC(C)=O)cc1 [Benorylate]	1.08	1.08	1.31	1.41	0.561	1.13
OC[C@@H](O)[C@@H](O)[C@H](O)[C@H](O)CO [D-Mannitol]	1.14	0.536	0.826	0.744	0.415	0.791
CN/C(=N\CCSCc1nc[nH]c1C)NC#N [Cimetidine]	0.94	0.861	0.762	0.864	0.95	1.25
C[C@H]1[C@H](NC(=O)/C(=N\OC(C)(C)C(=O)O)c2csc(N)n2)C(=O)N1S(=O)(=O)O [Aztreonam]	1.13	0.951	1.05	1.15	0.888	1.53
COc1ccc(Cc2cnc(N)nc2N)cc1OC [Diaveridine]	0.784	1.57	1.59	1.23	0.387	1.42
CC(C)NCC(O)COc1cccc2[nH]ccc12 (stereo not given) [Pindolol]	0.941	0.858	0.721	1.06	0.588	0.895
COc1ccc(S(=O)(=O)N(C(C)=O)c2ccccc2/C=C/c2cc[n+]([O-])cc2)cc1	2.93	2.94	4.01	2.75	3.08	2.97
CC(C)(C)NCC(O)COc1cccc2c1CC(O)C(O)C2 (stereo not given) [Nadolol]	0.954	1.38	1.88	0.792	0.849	1.11
C=CC(=O)Nc1cccc(Oc2nc(Nc3ccc(N4CCN(C)CC4)c(F)c3)nc3[nH]ccc23)c1 [Avitinib (AC0010)]	4.87	4.16	3.49	3.92	3.45	3.76
O=C(O)/C=C/c1ccc(Cn2ccnc2)cc1 [Ozagrel sodium]	1.06	1.08	1.01	1.07	1.03	0.564
CC(=O)OCC[N+](C)(C)C [Acetylcholine iodide]	0.893	0.442	0.869	0.877	0.594	1.19
CC(=O)Oc1ccccc1C(=O)Nc1ncc([N+](=O)[O-])s1 [Nitazoxanide]	1.27	1.18	1.96	1.68	1.32	1.34
O=C(O)C(Cc1c[nH]c2ccccc12)N1C(=O)c2ccccc2C1=O (stereo not given)	0.991	0.979	0.681	0.852	0.417	0.641
c1ccc2c(CC3=NCCN3)cccc2c1 [Naphazoline HCl]	1.23	0.672	1.11	0.693	0.599	0.531
CC#CC(=O)N1CC[C@@H](n2c(=O)n(-c3ccc(Oc4ccccc4)cc3)c3c(N)ncnc32)C1 [ONO-4059 (GS-4059) hydrochloride]	1.09	0.871	1.8	1.99	0.863	0.627
N=C(N)NS(=O)(=O)c1ccc(N)cc1 [Sulfaguanidine]	1.11	0.776	1.03	0.936	0.524	1.55
CCOc1ccc(NC(C)=O)cc1 [Phenacetin]	1.38	0.916	1.56	0.94	0.469	1.83
COc1cc2nccc(Oc3ccc(NC(=O)NC4CC4)c(Cl)c3)c2cc1C(N)=O [lenvatinib Mesylate]	1.2	1.1	1.71	3.39	0.829	2.16
Cc1[nH]c2ccccc2c1CCNCc1ccc(/C=C/C(=O)NO)cc1 [Panobinostat]	3.44	4.4	4.84	3.48	4.4	3.58
COc1ccccc1OCC(O)CO (stereo not given) [Guaifenesin]	1.05	0.957	1.4	1.24	1.99	1.31
CCn1c(-c2nonc2N)nc2c(C#CC(C)(C)O)ncc(OC[C@H]3CCCNC3)c21	3.05	2.49	1.16	2	1.95	2.14
O=C(CCc1ccc(O)cc1)c1c(O)cc(O)cc1O [Phloretin]	0.62	0.656	1.06	1.13	1.23	0.792
C=C1/C(=C\C=C2/CCC[C@]3(C)[C@@H]([C@H](C)/C=C/[C@H](C)C(C)C)CC[C@@H]23)C[C@@H](O)C[C@@H]1O [Doxercalciferol]	2.73	1.49	6.05	1.9	2.03	1.73
c1ccc(-c2nn3c(c2-c2ccnc4cc(OCCN5CCOCC5)ccc24)CCC3)nc1	1.44	0.959	1.42	1.75	1.45	0.876
C#C[C@]1(O)CC[C@H]2[C@@H]3CCC4=CC(=O)CC[C@@H]4[C@H]3CC[C@@]21CC [Levonorgestrel]	1.01	0.81	0.624	0.673	0.994	0.816
CC(C)CCNC(=O)[C@H](CC(C)C)NC(=O)[C@H]1O[C@@H]1C(=O)O [Loxistatin Acid (E-64C)]	1.6	2.18	1.48	1.04	1.44	1.5
CCOc1ccc(Cc2cc([C@@H]3O[C@H](CO)[C@@H](O)[C@H](O)[C@H]3O)ccc2Cl)cc1 [Dapagliflozin propanediol monohydrate]	1.02	0.644	1.02	0.967	0.649	0.832
c1ccc2c(c1)CCCC2C1=NCCN1 (stereo not given) [Tetrahydrozoline HCl]	0.978	0.966	0.786	0.944	0.601	1.78
